Results taken from PubChem BioAssay AID687028 (Broad Institute, 2013).
In all, about 1,400 compounds went through this assay and about 55 (4%) were called active. A selection follows. Potency and affinity values are given separately. A number with no mark means an inactive call. How the calls were made is not given here.

experiment: A549 cell toxicity, dose response, cytotoxicity control, plate reader, cherry-pick samples (AID 687028); conditions: series mostly up to 19.5 µM; activity change, negative = toxicity: at the top concentration;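 further: cells incubated with compound for three days before reading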

| SMILES | activity change, negative = toxicity |
| --- | --- |
| C[C@@H]1CCCCO[C@@H](CN(C)C(=O)Nc2ccc(C(F)(F)F)cc2)[C@H](C)CN([C@H](C)CO)C(=O)c2cc(NC(=O)Cc3ccccc3)ccc2O1 | -4.73% |
| C[C@H](CO)N1C[C@H](C)[C@H](CN(C)C(=O)Nc2ccc(F)cc2)OCCCC[C@H](C)Oc2ccc(NC(=O)c3ccccc3)cc2C1=O | -6.69% |
| C[C@@H]1CCCCO[C@H](CN(C)Cc2ccc(C(F)(F)F)cc2)[C@H](C)CN([C@@H](C)CO)C(=O)c2cc(NC(=O)c3ccccc3)ccc2O1 | -31.1% |
| C[C@@H]1CN([C@H](C)CO)C(=O)c2cc(NC(=O)Nc3ccc(C(F)(F)F)cc3)ccc2O[C@@H](C)CCCCO[C@@H]1CN(C)C(=O)Cc1ccccc1 | 3.37% |
| Cc1nc2ccccc2n1C(c1cccnc1)c1nc2ccccc2[nH]1 (stereo not drawn) | 3.62% |
| O=C1c2ccccc2C(=O)N1CC(=O)N1c2ccccc2Sc2ccc(C(F)(F)F)cc21 | 4.42% |
| COc1ccccc1NCC(=O)N/N=C(\C)c1ccc(Br)s1 | 3.35% |
| O=C(NCCCCNC(=O)c1cccnc1Cl)c1cccnc1Cl | 1.96% |
| Cc1ccc(CNCc2cc(Cl)ccc2O)cc1 | -0.534% |
| Oc1ccc(Cl)cc1CNCc1ccc(F)cc1 | 0.475% |
| O=C(NC1CC1)c1cccc(NC(=O)c2cc(S(=O)(=O)N3CCOCC3)ccc2Cl)c1 | 5.28% |
| O=C(C[C@@H]1CC[C@H]2[C@@H](COC[C@H](O)CN2C(=O)c2ccccc2F)O1)NCc1ccccc1 | 4.14% |
| COc1cccc(C(=O)N2CCOCC2)c1 | 3.69% |
| CCC(=O)Nc1nnc(/C=C/c2ccc(OC)cc2)s1 | 3.82% |
| C[C@@H]1CCCCO[C@H](CN(C)C(=O)NC2CCCCC2)[C@@H](C)CN([C@H](C)CO)C(=O)c2cc(NC(=O)CCCCCC(=O)Nc3ccccc3N)ccc2O1 | -0.471% [at 21 µM] |
| Clc1cc(Br)ccc1OCCCn1ccnc1 | -3.3% |
| Clc1cc(Br)ccc1OCCOCCN1CCCC1 | 3.02% |
| COc1ccc(C(=O)NCCNc2nc3c(C)cccc3cc2C#N)cc1OC | -1.18% |
| Cn1c(N)c(C(=O)N2CCN(c3ccccc3)CC2)c(=O)n(C)c1=O | 0.876% |
| CN1c2ccc(Br)cc2[C@@H]2[C@@H](CCN2C(=O)C2CCCC2)[C@H]1CO | 13.6% |
| CN1c2ccc(Br)cc2[C@H]2[C@H](CCN2C(=O)C2CCC2)[C@H]1CO | -2.31% [at 21 µM] |
| COc1cccc(C2(c3cccc(OC)c3)CC2C(=O)Nc2ccc(F)cc2)c1 (stereo not drawn) | 1.49% |
| CN1C(C)(C)c2ccccc2OS1(=O)=O | 2.21% |
| O=C(CN1CCN(S(=O)(=O)c2ccccc2F)CC1)NC1CCCC1 | 1.27% |

| SMILES | activity change, negative = toxicity |
| --- | --- |
| COc1ccc(S(=O)(=O)N2CCC(C(=O)NCCC(=O)NCc3ccccn3)CC2)cc1 | 5.8% |
| O=C(NCc1ccccc1)[C@H]1CCCN1C(=O)[C@H]1CCCN1C(=O)c1ccc(Cl)cc1 | 2.99% |
| COc1ccc(C2=Nn3c(nnc3-c3ccccc3Cl)SC2)cc1OCC1CC1 | -2.82% |
| Cc1ccc(S(=O)(=O)Cc2ccccc2Cl)cc1 | -2.25% |
| CC(NC(=O)CN1CCN(c2cccc(Cl)c2)CC1)c1ccccc1 (stereo not drawn) | 2.41% |
| CC(C)(C)c1ccc(C(=O)OCC(=O)Nc2sc3c(c2C#N)CCC3)cc1 | 8.14% |
| COc1ccc(-c2nc(NCCCN(C)C)c3ccccc3n2)cc1 | -3.68% |
| COc1ccc(C(CNC(=O)c2cccc3cccnc23)N(C)C)cc1 (stereo not drawn) | -38.7% |
| COC(=O)[C@@H]1[C@H](CCc2ccccc2)NC(=O)N(Cc2ccccc2)[C@@H]1C | 9.65% |
| COc1ccc(C2=Nc3ccccc3N(C(=O)c3ccncc3)C2C(=O)NC(C)C)cc1 (stereo not drawn) | 6.76% |
| COc1ccc(OC)c(NC(=O)NNS(=O)(=O)c2ccc(C)cc2C)c1 | 10.2% |
| Cc1ccc(C)c(NC(=O)CN2C(=O)C3CC=CCC3C2=O)c1 (stereo not drawn) | 2.15% |
| CC1(C(=O)NCc2cccc(C(F)(F)F)c2)CCN1Cc1cc2ccccc2o1 (stereo not drawn) | 5.37% |
| CC1(C(=O)Nc2cccc(OC(F)(F)F)c2)Cc2c(-c3cccc(C(N)=O)c3)ccnc2O1 (stereo not drawn) | -15.9% |
| C[C@H](CO)N1C[C@H](C)[C@@H](CN(C)S(=O)(=O)c2cn(C)cn2)Oc2ccc(NC(=O)Nc3cccc4ccccc34)cc2CC1=O | 4.45% [at 21 µM] |
| O=C(N[C@@H]1c2ccccc2CC[C@@H]1OCc1ccccc1)c1ccc(C(F)(F)F)cc1 | -0.699% |
| CCCn1c(NCc2ccc(N(C)C)cc2)nc2ccccc21 | 3.28% |
| COc1ccc(CNC(=O)COC(=O)CN2C(=O)NC3(CCCC3)C2=O)cc1 | 2.48% |
| CCC(c1nnnn1-c1c(C)cccc1C)N1CCN(C/C=C/c2ccccc2)CC1 (stereo not drawn) | -4.93% |
| O=C1CCCC(c2ccccc2)N1 (stereo not drawn) | 1.97% |
| COc1cc(C(=S)N2CCCCC2)ccc1OCC(=O)Nc1ccc(F)cc1 | -0.726% |
| Cc1ccc(NC(=O)CN2CCC(NC(=O)c3cccc(F)c3)CC2)cc1C | 4.03% |
| COc1ccc(CCN2C(=O)CSCC2(C)C(=O)Nc2ccc3c(c2)OCCO3)cc1OC (stereo not drawn) | 2.93% |
| CCN1CCN(C(=O)C2CC(=O)N(c3ccc(Cl)cc3)C2)CC1 (stereo not drawn) | 4.04% |

| SMILES | activity change, negative = toxicity |
| --- | --- |
| COc1cccc(N2CC(C(=O)Nc3ccc(F)cc3)CC2=O)c1 (stereo not drawn) | 3.92% |
| CCOc1ccc(/C=N/n2nnnc2N)cc1OCC | 14.9% |
| CC(C)(C)N(Cc1ccccc1)C(=O)COC(=O)C1CCN(c2ccc(C(F)(F)F)cn2)CC1 | 1.79% |
| CN1CCN(C(=O)c2cc3sc4ccccc4c3s2)CC1 | 3.61% |
| Cc1cc2oc3ccc(NCCCN4CCOCC4)cc3c(=O)c2cc1C | 3.8% |
| Cc1ccc(S(=O)(=O)N(C)C)cc1NC(=O)COC(=O)C1CCCC1 | 3.55% |
| COC(=O)CN(c1cc(Cl)ccc1OC)S(=O)(=O)c1ccc(OC)c(OC)c1 | 4.16% |
| O=C(NC1CCCC1)c1nc(-c2c(F)cccc2F)oc1-c1ccccc1 | 4.75% |
| Cc1cccc(C)c1OCC(O)Cn1ccnc1C (stereo not drawn) | 0.445% |
| Cc1cccc(C(=O)OCC(=O)NCc2ccc(Cl)cc2)c1 | 6.43% |
| CN1CCC(=O)N([C@H](COc2ccccc2)Cc2ccccc2)CC1 | -1.58% |
| O=C(Cc1cn(Cc2ccccc2)c2ccccc12)Nc1ccc(Oc2cccnc2)cc1 | 6.03% |
| O=C(Oc1ccccc1)c1ccccc1C(=O)Oc1ccccc1 | 1.83% |
| COc1ccc(NC(=O)c2cc3ccccc3cc2O)cc1 | 5.07% |
| Cc1ccccc1-c1ccc(C2[C@@H]3CN(C(=O)Cc4ccncc4)C[C@H]2N3)cc1 (stereo partly drawn) | 3.86% [at 21 µM] |
| COCCNC(=O)C1(C)CCCN(C(=O)c2ccccc2)C1 (stereo not drawn) | 0.534% |
| CC(C)c1ccc(NC(=O)[C@H](NC(=O)[C@@H]2Cc3ccccc3CN2)c2ccccc2)cc1 | 3.25% |
| COc1ccc(S(=O)(=O)N2CCC(C(=O)N[C@H](C(=O)NCc3ccccc3)C(C)C)CC2)cc1 | -1.57% |
| COc1ccc2c(C)c(CCC(=O)NC3CC3)c(=O)oc2c1C | 4.32% |
| C[C@@H]1CN([C@H](C)CO)C(=O)Cc2cc(NC(=O)C3CC3)ccc2O[C@H]1CN(C)C(=O)Nc1ccccc1 | 6.32% [at 21 µM] |
| CCc1nnc(N2C(=O)c3ccccc3C2(O)c2ccccc2)s1 (stereo not drawn) | 0.278% |
| CCN1C(=NCCc2c[nH]c3ccccc23)N[C@@H](c2ccccc2)[C@H](C(=O)OC)[C@H]1C | 3.65% |
| O=C(O)CCCCCCCCc1cn(CCc2c[nH]c3ccccc23)nn1 | 1.36% |
| CCOc1ccc2[nH]c3ncccc3c(=O)c2c1 | 10.9% |

| SMILES | activity change, negative = toxicity |
| --- | --- |
| C[C@@H]1CCCCO[C@@H](CN(C)C(=O)C2CCCCC2)[C@H](C)CN([C@H](C)CO)C(=O)c2cc(NC(=O)c3ccncc3)ccc2O1 | 3.35% |
| C[C@@H]1CCCCO[C@@H](CN(C)S(=O)(=O)c2ccc(F)cc2)[C@@H](C)CN([C@@H](C)CO)C(=O)c2cc(NC(=O)c3ccccc3)ccc2O1 | -0.972% |
| O=C1Nc2ccccc2C(=O)N(C2CCCC2)C1C(=O)NC1CC1 (stereo not drawn) | 2.89% |
| CC(C)(C)NC(=O)c1cccc(NC(=O)c2ccc3c(c2)C(=O)N(C(C)(C)C)C3=O)c1 | 7.87% |
| COc1cc(OC)cc(C(=O)Nc2ccc3nc4n(c(=O)c3c2)CCCC4)c1 | 4.55% |
| O=C(c1ccccc1Cc1ccccc1)N1CCN(S(=O)(=O)c2ccccc2)CC1 | -0.548% |
| Cc1cc2oc(=O)cc(Cn3ccnc3)c2cc1Cl | 5.68% |
| COc1ccc2c3c([nH]c2c1)[C@H](CO)N(C(=O)Nc1cccc(F)c1)CC31CN(S(=O)(=O)c2ccccc2)C1 | -22.3% |
| COc1ccc2c3c([nH]c2c1)[C@H](CO)N(C(C)=O)CC31CN(C(=O)c2cccc(F)c2)C1 | 1.32% |
| O=S(=O)(c1cccs1)N1CCN(c2ccnc3cc(Cl)ccc23)CC1 | 1.26% |
| CN(C[C@H](Cc1ccccc1)N(C[C@@H](CC1CCCCC1)N(CCc1ccccc1)N=O)N=O)N=O | 5.21% |
| CCCCCC(=O)N1C[C@@H](O)[C@H](n2cc(COC(=O)c3ccccc3)nn2)C[C@@H]1c1ccc(C)cc1 | 2.72% |
| O=C(C1CCCCC1)N1C[C@H](O)[C@@H](n2cc(C3CC3)nn2)C[C@@H]1c1ccccc1 | 2.27% |
| Cc1noc(C)c1NC(=O)Nc1ccc2c(c1)C(=O)N([C@@H](C)CO)C[C@@H](C)[C@@H](CN(C)C)OCCCC[C@@H](C)O2 | 6.53% |
| CCOC(=O)N1CCC(NCCNC(=O)c2ccc(F)c(F)c2)CC1 | 3.93% |
| COc1ccc(CN2CCC(C(=O)NC(c3ccc4c(c3)OCO4)c3ccccn3)CC2)cc1 (stereo not drawn) | -3.27% |
| C[C@H](NC(=O)C1CCN(S(=O)(=O)c2ccccc2)CC1)C(=O)NCc1cccnc1 | 0.309% |
| COc1ccc(C2NC(=O)NC(C)=C2C(=O)Nc2cccc(C)c2C)cc1 (stereo not drawn) | 1.37% |
| CCN(C[C@H]1N[C@@](C)(C(=O)OC)[C@H]2C(=O)N(C)C(=O)[C@@H]12)S(=O)(=O)c1ccc(-c2ccccc2)cc1 | 0.033% |
| CC(C)CCNC(=O)C1CC(c2ccccc2C(F)(F)F)=NO1 (stereo not drawn) | -2.08% |
| Cc1cccc(N(CC(=O)NC2CC2)S(=O)(=O)c2ccc(Cl)cc2)c1 | 1.14% |
